Records with an inconclusive call do not appear. Calls of active or inactive are those of the source. Unless noted, the call rests on the fitted dose curve; in most records, active means well fitted curve in the direction sought with a large enough effect; inconclusive means small, poorly fitted or top-dose-only effect, or another doubt; inactive means no such curve, though single readings can be large; an effect the other way counts as inactive or inconclusive.
What was measured:
[1] = target: Cytochrome P450 1A2 (Homo sapiens) (UniProt P05177); test: p450-cyp1a2 (AID 410; calls by dose curve;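 further: -100% = full effect of reference inhibitor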)
Procedure, shortened: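 O-Demethylation of luciferin 6' methyl ether by human CYP1A2 is monitored as luciferase luminescence. Substrate sits at Km (100uM); enzyme is 20nM. Values are scaled to 57 uM furafylline as maximal inhibition.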

[2] = NFAT Signaling Pathway (AID 444; active means well fitted curve in either direction with a large enough effect, not every such curve was filed as active;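 further: carbachol stimulus at about its EC50 of 1 µM final; on the % scale 0 is the no-effect control and ±100 the full control effect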); settings: Jurkat NFAT-bla M1, carbachol, beta-lactamase ratio, 5 h; at 38 µM (top of the series)
Procedure, shortened: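 Read-out: CCF4 FRET ratio (460 nm/530 nm) after 1 h RT dye loading, used for %activity and AC50 from titration series. Cells: Jurkat NFAT-β-lactamase/M1 line, treated with compound plus 1 uM carbachol for 5 h, 37 °C.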

[3] = target: Glucocorticoid receptor (Homo sapiens) (UniProt P04150); test: GR-GFP Redistribution (AID 450;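 active means compounds whose dose series gives a full or clear partial fitted curve of increased nuclear translocation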; further: potency means the concentration at half of the fitted maximal effect); settings: U2OS GR-GFP nuclear translocation, laser cytometry, 2 h
[4] = target: Glucocorticoid receptor (Homo sapiens) (UniProt P04150); test: GR-EFC Redistribution (AID 451; calls by dose curve; further: potency means the concentration at half of the fitted maximal effect); settings: CHO-K1 GR-EFC translocation, beta-gal luminescence, 2 h
Procedure, shortened: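 Translocation of GR-ED fusion to nuclear EA restores b-gal, read by luminescence after 1 h room-temperature detection. Engineered CHO-K1 biosensor cells, 1,000/well, exposed 2 h at 37 C to titrations up to 46 uM final.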

[5] = target: Mitogen-activated protein kinase 10 (Mus musculus) (UniProt Q61831); test: JNK3 AlphaScreen Assay (AID 530; active means well fitted curve in either direction with a large enough effect, not every such curve was filed as active;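 further: kinase came from lysate of stimulated human HepG2 cells; signal reports phosphorylation of biotinylated GST-cJun 1-79 at Ser73 with 10 µM ATP; on the % scale 0 is the no-effect control and ±100 the full control effect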)
Procedure, shortened: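 qHTS titrations with 15 min compound pre-incubation before adding ATP (10 uM final). Read-out: AlphaScreen of Ser73-phosphorylated biotin-GST-cJun using HepG2 lysate JNK3 activated by IL-1β and TNFα.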

[6] = target: 3',5'-cyclic-AMP phosphodiesterase 4B (Homo sapiens) (UniProt Q07343); test: qHTS Assay for Inhibitors of PDE-IV (AID 607; active means well fitted activation curve with a large enough effect in the main read-out, with a control signal flat, not every such curve was filed as active; further: % of control where 0% means no effect)
Procedure, shortened: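 ACTOne HEK293 cells carry a modified cAMP-gated CNG channel and express endogenous PDE4; plated 1000 cells/well, compounds up to 22.9 uM final. Membrane-potential dye fluorescence (ex 535/em 590) was read; parental cells received 10 uM forskolin + 100 uM RO 20-1724.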

[7] = target: Guanine nucleotide-binding protein G(i) subunit alpha-1 (Homo sapiens) (UniProt P63096); test: qHTS Assay for Inhibitors of RGS12 GoLoco Motif Activity (Green Fluorophore) (AID 879);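 further: 0% = labeled peptide with Gαi1 and full inhibition = labeled peptide alone without protein; negative values mean loss of peptide binding seen as reduced polarization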
Procedure, shortened: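 A drop in FITC polarization marked displacement of the FITC-tagged RGS12 GoLoco peptide (10 nM) from Gαi1 (50 nM). Compounds were incubated 10 min at room temperature in Tris pH 7.5 buffer containing 150 mM NaCl, 0.1 mM GDP and 0.05% NP40; unlabeled peptide titration served as control.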

[8] = qHTS Assay for Identification of Small Molecule Agonists for Thrombopoietin (TPO) Signaling Pathway (AID 917); further: on the % scale 0 is the no-effect control and ±100 the full control effect
Procedure, shortened: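 Stimulation at the TPO EC50 (26 pM final) was used to detect activators. Ba/F3 mouse cells bearing human TPO receptor and a luciferase reporter under the Glycoprotein IIb promoter were exposed to compounds for 24 hrs at 37 C.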

[9] = target: Muscarinic acetylcholine receptor M1 (Rattus norvegicus) (UniProt P08482); test: qHTS Assay for Antagonists of Acetylcholine Muscarinic M1 Receptor: Measurement of IP-One Response (AID 944); further: nearly all actives have a fitted effect of over 75% in size
Procedure, shortened: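 Antagonist mode with rat M1 receptor transfected into CHO cells. Compound is added first for 10 min, carbachol at its EC80 follows for 30 min, and lysis reagents then allow TR-FRET detection of accumulated IP1.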

[10] = target: Pyruvate kinase (Leishmania mexicana) (UniProt Q27686); test: qHTS Validation Assay for Inhibitors of Leishmania Mexicana Pyruvate Kinase (AID 945);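 further: 0% = DMSO only neutral control wells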
Procedure, shortened: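 The enzyme is a highly purified E451W mutant of LmPYK used at 0.2 nM. It converts 0.5 mM PEP and 0.1 mM ADP over 1 h at room temperature; product ATP is quantified by luciferase luminescence relative to DMSO controls.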

[11] = target: Alpha-galactosidase (Coffea arabica) (UniProt Q42656); test: Counterscreen for Glucocerebrosidase Inhibitors: qHTS Assay for Coffee Bean alpha-Galactosidase at pH 4.5 (AID 957);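 further: plate controls were enzyme alone for no effect and no enzyme for full effect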
Procedure, shortened: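 Enzyme is added first (2 nM final), then compounds titrated from 0.7 nM to 77 uM, then 80 uM 4-methylumbelliferyl alpha-D-galactopyranoside; after 20 min at room temperature a pH 10 NaOH/glycine stop precedes fluorescence reading at 365/440 nm.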

[12] = target: Alpha-galactosidase A (Homo sapiens) (UniProt P06280); test: Counterscreen for Glucocerebrosidase Inhibitors: qHTS Assay for Human alpha-Galactosidase at pH 4.5 (AID 992); further: 0% is about no effect
Procedure, shortened: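 Citrate buffer pH 4.5, Tween-20 0.005%. Enzyme 2 nM, substrate 80 uM, 20 min RT. Stop pH 10. Fluorescence Ex 365/Em 440. AC50 by Hill fit.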

[13] = target: Alpha-galactosidase (Coffea arabica) (UniProt Q42656); test: Counterscreen for Glucocerebrosidase Inhibitors: qHTS Assay for Coffee Bean alpha-Galactosidase at pH 5.9 (AID 998);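 further: plate controls were uninhibited enzyme for no effect and no-enzyme basal signal for full effect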
Procedure, shortened: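 Fluorogenic 4-MU substrate hydrolysis, 80 uM substrate and 2 nM coffee bean alpha-galactosidase, pH 5.9 citrate buffer, 20 min at room temperature, then NaOH/glycine stop. Titration 0.7 nM–77 uM, normalized to no-enzyme and enzyme controls, AC50 via Hill equation.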

[14] = Validation of Assay for Modulators of Lamin A Splicing (AID 1459; active means well fitted curve in the direction sought with a large enough effect in the signal ratio; the % refers to the signal ratio;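 further: cells exposed to compound for two days before reading; 0% is about no effect; ratio rise marks activators and ratio drop marks inhibitors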)
Procedure, shortened: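 S3 HeLa stably expressing lamin A-EGFP splicing minigene and DsRed2, 600 cells/well in Opti-MEM with 2% FBS, treated 48 h at 37C; laser-scanning cytometry gives GFP/RFP total intensity ratio; ancitabine positive control, 0.5% DMSO vehicle.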

[15] = target: DNA repair nuclease/redox regulator APEX1 (Homo sapiens) (UniProt P27695); test: qHTS Validation Assay for Inhibitors of the Human Apurinic/apyrimidinic Endonuclease 1 (APE1) (AID 1705;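 further: TAMRA fluorescence gain over two minutes as APE1 cuts a quenched THF abasic duplex; on the % scale 0 is the no-effect control and ±100 the full control effect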)
Procedure, shortened: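 Fluorogenic double-stranded THF abasic-site substrate (5'-TAMRA/3'-BHQ-2), 50 nM final. Enzyme preincubated with compound 15 min at room temperature, then substrate added. Kinetic fluorescence (ex 525/em 598 nm) read three times at 60 s intervals; activity taken as third-minus-first read difference.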

[16] = Counterscreen for APE1 Inhibitors: Fluorescent Dye Displacement Validation Assay (AID 1707);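 further: plate controls were ThO with dsDNA and no compound for no effect and ThO without dsDNA for full effect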
Procedure, shortened: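 Signal: ThO fluorescence (ex 480 nm/em 540 nm) on binding 50 nM dsDNA; displacement by test compound reduces it. Conditions: 250 nM dye, 50 mM Tris-HCl pH7.5, 2 mM MgCl2, 50mM NaCl, 0.01% Tween-20.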

[17] = target: Endonuclease 4 (Escherichia coli (strain K12)) (UniProt P0A6C1); test: Counterscreen for APE1 Inhibitors: qHTS Validation Assay for Inhibitors of Endonuclease IV (AID 1708); further: on the % scale 0 is the no-effect control and ±100 the full control effect
Procedure, shortened: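 Incision of a double-stranded 50 nM TAMRA/BHQ-2 abasic substrate was followed kinetically (525/598 nm, reads every 60 s) after 15 min enzyme–compound preincubation with 2 nM EndoIV in pH 7.5 Tris buffer with MgCl2, DTT and Tween-20; concentration-response format.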

[18] = qHTS for differential inhibitors of proliferation of Plasmodium falciparum line 7G8 (AID 1815);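 further: parasite growth measured after three days of incubation; plate controls were vehicle wells for no effect and reference inhibitor wells for full effect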
[19] = qHTS for differential inhibitors of proliferation of Plasmodium falciparum line GB4 (AID 1816); settings: Potency: Plasmodium falciparum GB4 proliferation inhibition;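 further: parasite growth measured after 72 h incubation; 0% = vehicle DMSO and -100% = reference inhibitor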
[20] = qHTS for differential inhibitors of proliferation of Plasmodium falciparum line 3D7 (AID 1876);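 further: parasite growth measured after three days of culture; 0% = vehicle wells and -100% = reference inhibitor wells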

Sequence of Alpha-galactosidase (Coffea arabica) (Q42656 whole entry, looked up): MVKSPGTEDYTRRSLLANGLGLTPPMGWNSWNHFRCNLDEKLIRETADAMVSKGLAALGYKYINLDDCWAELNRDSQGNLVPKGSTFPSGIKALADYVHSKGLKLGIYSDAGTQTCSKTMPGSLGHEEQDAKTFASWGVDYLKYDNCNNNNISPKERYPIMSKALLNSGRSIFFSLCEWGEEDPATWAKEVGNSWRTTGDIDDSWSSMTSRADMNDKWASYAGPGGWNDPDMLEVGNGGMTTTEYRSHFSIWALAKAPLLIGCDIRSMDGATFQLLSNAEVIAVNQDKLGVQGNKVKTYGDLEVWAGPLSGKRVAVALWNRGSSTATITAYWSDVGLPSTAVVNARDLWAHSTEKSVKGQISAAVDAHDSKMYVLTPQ
Sequence of Glucocorticoid receptor (Homo sapiens) (P04150 whole entry, looked up, the tested form may be a part): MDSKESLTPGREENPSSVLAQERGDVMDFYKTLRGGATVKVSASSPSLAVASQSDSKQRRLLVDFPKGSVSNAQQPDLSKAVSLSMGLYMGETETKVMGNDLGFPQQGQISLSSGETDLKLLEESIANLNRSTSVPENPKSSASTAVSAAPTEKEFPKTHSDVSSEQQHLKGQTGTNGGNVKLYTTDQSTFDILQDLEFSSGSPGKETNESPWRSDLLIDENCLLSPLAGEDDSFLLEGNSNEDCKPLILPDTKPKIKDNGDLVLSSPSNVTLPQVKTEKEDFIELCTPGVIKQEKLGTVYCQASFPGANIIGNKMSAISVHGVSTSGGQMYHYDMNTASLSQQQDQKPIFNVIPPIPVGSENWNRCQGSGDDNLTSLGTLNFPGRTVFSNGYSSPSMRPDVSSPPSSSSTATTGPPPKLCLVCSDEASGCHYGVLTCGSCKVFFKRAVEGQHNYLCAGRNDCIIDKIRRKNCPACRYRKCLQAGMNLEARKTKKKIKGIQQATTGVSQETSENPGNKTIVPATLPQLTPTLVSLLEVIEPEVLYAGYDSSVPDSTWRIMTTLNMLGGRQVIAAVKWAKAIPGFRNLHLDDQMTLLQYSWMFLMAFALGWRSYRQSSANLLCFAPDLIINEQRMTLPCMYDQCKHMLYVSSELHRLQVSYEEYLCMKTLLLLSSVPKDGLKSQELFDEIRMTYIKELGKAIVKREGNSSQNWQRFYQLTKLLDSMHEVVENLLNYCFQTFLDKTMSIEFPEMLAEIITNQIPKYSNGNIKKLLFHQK
Sequence of Cytochrome P450 1A2 (Homo sapiens) (P05177 whole entry, looked up): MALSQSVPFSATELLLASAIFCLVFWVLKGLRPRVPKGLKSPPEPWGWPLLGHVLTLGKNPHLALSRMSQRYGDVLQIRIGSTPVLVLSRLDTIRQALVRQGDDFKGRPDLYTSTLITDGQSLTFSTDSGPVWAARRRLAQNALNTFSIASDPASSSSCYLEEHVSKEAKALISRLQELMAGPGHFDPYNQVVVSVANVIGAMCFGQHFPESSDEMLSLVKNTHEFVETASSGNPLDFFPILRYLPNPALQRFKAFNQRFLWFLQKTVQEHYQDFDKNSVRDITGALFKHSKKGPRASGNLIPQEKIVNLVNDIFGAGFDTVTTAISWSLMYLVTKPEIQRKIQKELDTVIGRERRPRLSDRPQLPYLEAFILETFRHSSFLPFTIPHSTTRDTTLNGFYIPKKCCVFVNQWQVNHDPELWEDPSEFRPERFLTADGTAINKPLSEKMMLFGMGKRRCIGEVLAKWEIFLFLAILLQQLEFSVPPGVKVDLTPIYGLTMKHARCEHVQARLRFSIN
Sequence of 3',5'-cyclic-AMP phosphodiesterase 4B (Homo sapiens) (Q07343 whole entry, looked up): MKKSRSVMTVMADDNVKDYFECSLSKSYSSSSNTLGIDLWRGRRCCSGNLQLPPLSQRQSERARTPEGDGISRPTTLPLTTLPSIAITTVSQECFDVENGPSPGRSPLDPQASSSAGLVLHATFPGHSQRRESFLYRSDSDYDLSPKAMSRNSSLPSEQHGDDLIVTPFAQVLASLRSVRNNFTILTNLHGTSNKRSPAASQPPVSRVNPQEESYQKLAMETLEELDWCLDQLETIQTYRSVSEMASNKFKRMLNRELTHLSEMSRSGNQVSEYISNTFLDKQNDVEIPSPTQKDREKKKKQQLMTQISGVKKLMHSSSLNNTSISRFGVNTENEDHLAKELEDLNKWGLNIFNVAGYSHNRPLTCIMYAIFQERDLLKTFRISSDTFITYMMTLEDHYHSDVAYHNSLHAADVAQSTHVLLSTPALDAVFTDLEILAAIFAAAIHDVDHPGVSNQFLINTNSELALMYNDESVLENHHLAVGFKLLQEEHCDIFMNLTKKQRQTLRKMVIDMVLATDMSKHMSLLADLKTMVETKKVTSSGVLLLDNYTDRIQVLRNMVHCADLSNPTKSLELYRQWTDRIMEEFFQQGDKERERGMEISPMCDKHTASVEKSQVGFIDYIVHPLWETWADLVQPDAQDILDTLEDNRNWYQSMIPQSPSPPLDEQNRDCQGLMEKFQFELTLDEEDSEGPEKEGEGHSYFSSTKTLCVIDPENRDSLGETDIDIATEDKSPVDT
Sequence of Pyruvate kinase (Leishmania mexicana) (Q27686 2-499 E452W): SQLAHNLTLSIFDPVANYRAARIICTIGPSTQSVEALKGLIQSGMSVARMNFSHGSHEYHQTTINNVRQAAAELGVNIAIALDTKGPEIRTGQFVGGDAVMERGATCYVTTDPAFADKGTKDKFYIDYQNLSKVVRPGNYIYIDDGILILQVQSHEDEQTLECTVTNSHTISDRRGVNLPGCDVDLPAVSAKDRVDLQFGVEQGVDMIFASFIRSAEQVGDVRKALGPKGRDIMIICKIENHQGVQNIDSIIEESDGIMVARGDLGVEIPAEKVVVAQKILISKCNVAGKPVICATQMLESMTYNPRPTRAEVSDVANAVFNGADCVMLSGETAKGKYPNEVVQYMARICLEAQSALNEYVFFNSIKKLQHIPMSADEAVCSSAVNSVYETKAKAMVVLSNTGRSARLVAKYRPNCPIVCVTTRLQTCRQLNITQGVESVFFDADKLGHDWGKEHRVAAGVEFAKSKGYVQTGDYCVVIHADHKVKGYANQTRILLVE
Sequence of Guanine nucleotide-binding protein G(i) subunit alpha-1 (Homo sapiens) (P63096 whole entry, looked up): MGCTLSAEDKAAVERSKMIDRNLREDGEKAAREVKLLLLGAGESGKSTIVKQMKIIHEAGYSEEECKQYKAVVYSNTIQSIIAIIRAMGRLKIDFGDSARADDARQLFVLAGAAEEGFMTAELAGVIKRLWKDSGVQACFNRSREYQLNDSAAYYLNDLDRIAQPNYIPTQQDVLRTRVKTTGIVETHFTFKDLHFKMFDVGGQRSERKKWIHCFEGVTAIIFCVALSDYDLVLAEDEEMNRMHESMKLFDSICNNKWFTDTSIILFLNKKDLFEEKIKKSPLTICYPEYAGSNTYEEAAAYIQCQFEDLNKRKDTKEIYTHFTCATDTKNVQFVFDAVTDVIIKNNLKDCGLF
Sequence of Alpha-galactosidase A (Homo sapiens) (P06280 whole entry, looked up): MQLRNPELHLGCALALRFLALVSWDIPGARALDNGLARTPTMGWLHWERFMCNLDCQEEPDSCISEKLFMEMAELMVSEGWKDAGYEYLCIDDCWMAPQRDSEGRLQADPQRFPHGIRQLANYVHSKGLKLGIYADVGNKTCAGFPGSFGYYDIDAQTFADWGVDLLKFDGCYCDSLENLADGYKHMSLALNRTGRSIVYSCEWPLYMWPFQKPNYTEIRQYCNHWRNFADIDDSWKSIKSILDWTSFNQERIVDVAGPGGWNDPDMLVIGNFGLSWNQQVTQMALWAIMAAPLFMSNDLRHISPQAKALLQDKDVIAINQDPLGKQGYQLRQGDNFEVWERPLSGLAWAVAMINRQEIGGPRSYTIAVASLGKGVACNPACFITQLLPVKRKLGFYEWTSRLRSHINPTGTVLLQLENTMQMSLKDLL
Sequence of Muscarinic acetylcholine receptor M1 (Rattus norvegicus) (P08482 whole entry, looked up): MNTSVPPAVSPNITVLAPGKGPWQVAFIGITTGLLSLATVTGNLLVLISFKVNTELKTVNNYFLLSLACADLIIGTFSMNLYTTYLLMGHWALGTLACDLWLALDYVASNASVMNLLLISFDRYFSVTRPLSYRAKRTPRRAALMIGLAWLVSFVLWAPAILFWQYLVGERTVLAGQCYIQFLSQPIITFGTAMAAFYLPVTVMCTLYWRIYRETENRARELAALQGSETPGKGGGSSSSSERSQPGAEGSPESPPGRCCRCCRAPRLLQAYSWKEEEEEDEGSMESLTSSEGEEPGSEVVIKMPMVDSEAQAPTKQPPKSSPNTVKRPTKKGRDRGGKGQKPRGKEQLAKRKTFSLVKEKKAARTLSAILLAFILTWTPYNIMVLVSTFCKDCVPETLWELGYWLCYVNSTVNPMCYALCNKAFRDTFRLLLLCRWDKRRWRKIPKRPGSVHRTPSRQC
Sequence of DNA repair nuclease/redox regulator APEX1 (Homo sapiens) (P27695 whole entry, looked up): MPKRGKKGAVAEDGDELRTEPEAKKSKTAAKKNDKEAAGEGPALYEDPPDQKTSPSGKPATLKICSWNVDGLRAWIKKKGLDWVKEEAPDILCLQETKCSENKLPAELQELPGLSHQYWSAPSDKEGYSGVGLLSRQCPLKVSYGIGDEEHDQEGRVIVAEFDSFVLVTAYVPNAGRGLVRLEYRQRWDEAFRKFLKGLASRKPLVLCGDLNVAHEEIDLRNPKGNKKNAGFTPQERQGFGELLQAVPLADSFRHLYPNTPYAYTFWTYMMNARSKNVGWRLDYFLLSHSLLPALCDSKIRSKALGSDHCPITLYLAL

COc1cc(CCN)ccc1O
inactive: Potency [1] | activity change, negative = inhibition [2] 5.48% | Potency [3] > 46 µM | Potency [4] > 46 µM | outcome [5] | Potency [6] | outcome [7] | outcome [8] | Potency [9] | outcome [10] | outcome [11] | outcome [12] | outcome [13] | outcome [14] | Potency [15] | Potency [16] | outcome [17] | Potency [18] | Potency [19] | Potency [20]
